V-ATPase pHluor: regulators of yeast V-ATPase proton pumping, primary screen, pHLuorin cytosolic pH fluorescence; S. cerevisiae; 350,000 compounds, 0.37% hits; response, % at 10 µM; in the data active = response mostly above about 7.3%, no sharp cut-off; inactive = mostly below about 5.4%; also: actives read high
Rtt109 Vps75: inhibitors of C. albicans Rtt109/Vps75 HAT, primary screen, biochemical, ThioGlo CoA-SH fluorescence, plate reader; Histone acetyltransferase RTT109 (Candida albicans (strain SC5314 / ATCC MYA-2876)), …; purified Rtt109/Vps75, 4 h; inhibition, % at 34.9 µM; 330,000 compounds, 0.16% hits;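 active = inhibition of at least 50% in every replicate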
HDAC3 inhib: HDAC3 deacetylase inhibitors, primary screen, biochemical, fluorescence, cell-free homogeneous. recombinant HDAC3, fluorogenic peptide/trypsin coupled. inhibition, % at 8.3 µM. 320,000 compounds, 0.15% hits. AID 2718, 2010; in the data active = inhibition above about 26%, passing the limit was not always enough
beta cell repl: inducers of MIN6 beta-cell proliferation, primary screen, ATP luminescence, uHTS; 330,000 compounds, 0.29% hits; MIN6 cells proliferation, ATPlite luminescence, 48 h; cells starved in 0.2% serum; 100% = growth in 10% serum; proliferation, % at 10 µM;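 active = compounds whose signal lies at least 3.5 SD above the mean of all wells on their plate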
DAGLB inhibitor: DAGLB lipase inhibitors, primary screen, biochemical, fluorescence, HTS; HEK293T DAGLB membrane lysate, EnzChek fluorogenic substrate; inhibition, % at 5.17 µM; 340,000 compounds, 0.059% hits; in the data active = inhibition above about 34%
Target sequence (Q8NCG7 whole entry, looked up): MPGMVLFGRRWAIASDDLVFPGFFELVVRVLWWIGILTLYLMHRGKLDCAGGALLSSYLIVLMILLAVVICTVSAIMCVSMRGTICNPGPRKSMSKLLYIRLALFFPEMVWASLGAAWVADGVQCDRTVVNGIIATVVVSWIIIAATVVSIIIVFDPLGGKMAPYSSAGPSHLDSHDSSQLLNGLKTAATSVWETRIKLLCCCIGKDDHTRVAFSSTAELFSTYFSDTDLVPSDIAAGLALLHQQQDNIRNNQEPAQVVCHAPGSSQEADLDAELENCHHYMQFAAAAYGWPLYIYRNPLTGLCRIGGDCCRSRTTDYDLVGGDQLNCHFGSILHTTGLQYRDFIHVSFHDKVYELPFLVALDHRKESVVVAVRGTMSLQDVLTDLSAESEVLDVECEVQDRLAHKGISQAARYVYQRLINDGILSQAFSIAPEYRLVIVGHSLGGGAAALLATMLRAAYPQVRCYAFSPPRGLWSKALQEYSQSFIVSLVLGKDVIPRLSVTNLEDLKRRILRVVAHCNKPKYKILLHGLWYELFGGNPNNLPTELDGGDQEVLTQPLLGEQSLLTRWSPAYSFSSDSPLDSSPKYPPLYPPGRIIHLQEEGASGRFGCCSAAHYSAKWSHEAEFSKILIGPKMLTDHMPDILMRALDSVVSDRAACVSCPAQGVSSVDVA
V-ATPase pH SP: yeast V-ATPase proton pumping modulators, confirmation, S. cerevisiae, pH-sensitive GFP, second cherry-pick. response, % at 10 µM. shares compounds with V-ATPase pHluor. S. cerevisiae pHLuorin cytosolic pH, V-ATPase proton transport. 980 compounds, 2% hits; in the data active = response above about 24%
Large screens that a line does not name were inactive (follow-up assays come after a bar, where shown). A selection: hits, their analogues and other compounds. The true share with any hit is near 0.96%.

CCC(=O)Nc1ccc(S(=O)(=O)N2CCC(c3nc4ccccc4[nH]3)CC2)cc1	none (no result: Rtt109 Vps75)
CC1CCCCC1NC(=O)CSc1nnc(CN2CCOCC2)n1C (stereo not given)	none
O=C(O)Cn1c(=O)c(-c2ccccc2)nc2ccccc21	none
COc1ccccc1N1CCN(C2CCCN(C(=O)c3cscn3)C2)CC1 (stereo not given)	none
COc1ccc(-c2nn(C)c(=O)c3ccccc23)cc1NC(=O)Cn1nc(C)c2ccccc2c1=O	V-ATPase pHluor 9.9 | V-ATPase pH SP inactive
O=C(Nc1nnc(-c2ccccc2Cl)o1)c1ccco1	V-ATPase pHluor 11 | V-ATPase pH SP inactive
CC1CCc2c(sc3ncn(Cc4ccc(C(=O)O)cc4)c(=O)c23)C1 (stereo not given)	V-ATPase pHluor 6.6 | V-ATPase pH SP inactive
O=C(O)CCN1C(=O)C2C3CC(C2C1=O)C1C(c2ccccc2)c2sc(=O)n(-c4ccccc4)c2SC31 (stereo not given)	V-ATPase pHluor 9.2 | V-ATPase pH SP inactive
CSc1nc(N)c(NC(=O)c2ccc(Br)o2)c(=O)[nH]1	V-ATPase pHluor 11 | V-ATPase pH SP inactive
COCCNC(=O)c1ccccc1NC(=O)c1ccc(OC)c(OC)c1	V-ATPase pHluor 10.6 | V-ATPase pH SP inactive
Cc1cccc(N2CCN(C(=O)c3cc(=O)[nH]c4ccccc34)CC2)c1C	V-ATPase pHluor 14.1 | V-ATPase pH SP inactive
CCOC(=O)COn1c(=O)c[n+]([O-])c2ccccc21	V-ATPase pHluor 15 | V-ATPase pH SP inactive
Cc1ccc(-c2nnc(-n3ncc(C#N)c3N)c3ccccc23)cc1C	V-ATPase pHluor 9.9 | V-ATPase pH SP inactive
O=C1C2C3C=CC(C3)C2C(=O)N1/N=C/c1cn(Cc2ccc(F)cc2)c2ccccc12 (stereo not given)	HDAC3 inhib inconclusive
COc1ccc(CCC(=O)O)c(O)c1	none
COc1cc(CNC(C)(C)CO)ccc1OCC(=O)NC(C)(C)C	none
O=C(COC(=O)CSc1ccc2ccccc2c1)Nc1ccccc1OC(F)F	V-ATPase pHluor 11 | V-ATPase pH SP inactive
CSC1=N/C(=C\c2ccccc2C)C(=O)S1	none
CCn1c(C(C#N)/C(=N\S(=O)(=O)c2cccs2)c2ccccc2)nc2ccccc21 (stereo not given)	none
O=C(C1CCN(c2nc(-c3ccccc3)nc3c2CCC3)CC1)N1CCC(O)CC1	V-ATPase pHluor 11.3 | V-ATPase pH SP inactive
O=[N+]([O-])c1ccccc1OCc1nc(-c2cccs2)no1	none
COc1cc(F)cc(-c2ccc3c(c2)c(-c2cccs2)c(-c2cc(OC)cc(OC)c2)n3C)c1	none
CC1(C)CC(=O)C2=C(C1)OC1=C(C(=O)CC(C)(C)C1)C2c1ccc(O)cc1O	none
CCCCCOc1ccc(C(C)(O)C(CN2CCOCC2)c2ccccc2)cc1 (stereo not given)	V-ATPase pHluor 14 | V-ATPase pH SP inactive
O=C(CCN1C(=O)c2ccccc2C1=O)C1=NN[C@@H]2C(=O)N(c3cccc(F)c3)C(=O)[C@H]12	none
CCOC(=O)CN(C(=O)CNC(=O)c1ccco1)C(C(=O)NC1CCCC1)c1ccccc1OCC (stereo not given)	none
O=C(NC1(C(F)(F)F)NC(=O)N(c2ccc(F)cc2)C1=O)c1cccs1 (stereo not given)	none
FC(F)(F)c1cc(C(F)(F)F)n2nc(-c3sccc3-n3cccc3)cc2n1	V-ATPase pHluor 12 | V-ATPase pH SP inactive
CC(Sc1nc(N)c(NC(=O)c2ccc(Br)o2)c(=O)[nH]1)C(=O)O (stereo not given)	none
COc1ccccc1N1CCN(C(=O)c2ccc(Cl)c(S(=O)(=O)N3CCOCC3)c2)CC1	none
COC(=O)c1ccc(CNC(=O)c2ccc3c(c2)S(=O)(=O)N=C2CCCCCN23)cc1	V-ATPase pHluor 11 | V-ATPase pH SP inactive
O=[N+]([O-])c1ccc(C2CNC(c3ccccc3)O2)cc1 (stereo not given)	V-ATPase pHluor 7.1 | V-ATPase pH SP inactive
CC(C)C(=O)N(c1ccc2oc(=O)sc2c1)S(=O)(=O)c1ccccc1	none
Cc1ccc2nc(-c3ccc(NC(=S)NC(=O)C(C)C)cc3)sc2c1	none
COc1ccc(C(=O)Nc2ccccc2C(=O)NCc2ccco2)cc1OC	none
COc1ccc(C2=C/C(=C\c3ccccc3OC(C)=O)C(=O)O2)cc1	none
CS(=O)(=O)N1CCCC(C(=O)Nc2ccccc2)C1 (stereo not given)	V-ATPase pHluor 12 | V-ATPase pH SP inactive
CC(C)CCNC(=O)c1cc2c(=O)n3ccccc3nc2s1	none
Cc1ccc(F)c(NC(=O)/C(C#N)=C(\O)c2ccc(C(C)(C)C)cc2)c1	V-ATPase pHluor 16 | V-ATPase pH SP inactive
COc1ccccc1NS(=O)(=O)c1ccc2oc(=S)[nH]c2c1	none
Cc1ccc(OCC(=O)NC2=NCCS2)cc1	none
CCOC(=O)c1c(-c2ccc(C)o2)csc1NC(=O)CSc1nnc(C)s1	V-ATPase pHluor 9.2 | V-ATPase pH SP inactive
Cc1ccc(Nc2nc3ccccc3c(=O)[nH]2)cc1C	V-ATPase pHluor 11 | V-ATPase pH SP inactive
N#CC1=C(N)N(c2ccccc2)C2=C(C(=O)CCC2)C1c1ccsc1 (stereo not given)	V-ATPase pHluor 10 | V-ATPase pH SP inactive
O=S1(=O)C=C(Sc2nc3ccccc3s2)c2ccccc21	none (no result: V-ATPase pHluor, Rtt109 Vps75, DAGLB inhibitor)
Cc1ccc(CN2CCNC(=O)C2CC(=O)N(C)CCc2ccccc2)cc1 (stereo not given)	V-ATPase pHluor 11.1 | V-ATPase pH SP inactive
NC(=O)c1ccc(C2SCC(=O)N2CCc2ccccc2)cc1 (stereo not given)	none
CCOc1ccc(CCNC(=O)CSc2cc(=O)n(CC)c3ccccc23)cc1OCC	V-ATPase pHluor 14 | V-ATPase pH SP inactive
O=[N+]([O-])c1cc2ccccc2c(O)c1O	none (no result: Rtt109 Vps75, HDAC3 inhib, beta cell repl)
O=[N+]([O-])c1ccc(F)cc1OCc1nc(-c2cccs2)no1	V-ATPase pHluor 15.2 (no result: HDAC3 inhib, beta cell repl) | V-ATPase pH SP inactive
O=C(c1ccccc1)N1CN2CN(C(=O)c3ccccc3)CC([N+](=O)[O-])(C2)C1	V-ATPase pHluor 46.1 | V-ATPase pH SP inactive
Oc1ccc(-c2n[nH]c(=S)n2Cc2ccccc2)cc1	none
c1ccc(CSC2=NCCCN2)cc1	none | V-ATPase pH SP inactive
COc1ccc(CCNS(=O)(=O)c2cccs2)cc1	none
CCOc1ccc(-c2nnc(SCC(=O)NC3CC3)o2)cc1	V-ATPase pHluor 10.0 | V-ATPase pH SP inactive
CC1CC(C)CN(c2nc(N(C)c3ccccc3)nc(N)c2[N+](=O)[O-])C1 (stereo not given)	none
Nc1cc(=O)nc(SCC(=O)NCc2ccccc2)n1CCc1ccccc1	none
CCOC(=O)Cn1c(=O)c(-c2ccccc2NC)nc2ccccc21	none | V-ATPase pH SP inactive

Screening data from PubChem BioAssay.
